The list is not random: actives were taken first. Their share in the collection is about 4%.
ADAM10 inh: ADAM10 inhibition, QFRET primary screen. O14672. recombinant ADAM10, EDANS/DABCYL FRET peptide cleavage, 3 h. inhibition, % at 7 µM. 0.62% of 370,000 active;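 active = inhibition above a per-campaign cutoff equal to the mean of compounds falling between control-based bounds plus 3 SD, cut at about 20% in these data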
Target sequence (O14672 214-748 limits assumed): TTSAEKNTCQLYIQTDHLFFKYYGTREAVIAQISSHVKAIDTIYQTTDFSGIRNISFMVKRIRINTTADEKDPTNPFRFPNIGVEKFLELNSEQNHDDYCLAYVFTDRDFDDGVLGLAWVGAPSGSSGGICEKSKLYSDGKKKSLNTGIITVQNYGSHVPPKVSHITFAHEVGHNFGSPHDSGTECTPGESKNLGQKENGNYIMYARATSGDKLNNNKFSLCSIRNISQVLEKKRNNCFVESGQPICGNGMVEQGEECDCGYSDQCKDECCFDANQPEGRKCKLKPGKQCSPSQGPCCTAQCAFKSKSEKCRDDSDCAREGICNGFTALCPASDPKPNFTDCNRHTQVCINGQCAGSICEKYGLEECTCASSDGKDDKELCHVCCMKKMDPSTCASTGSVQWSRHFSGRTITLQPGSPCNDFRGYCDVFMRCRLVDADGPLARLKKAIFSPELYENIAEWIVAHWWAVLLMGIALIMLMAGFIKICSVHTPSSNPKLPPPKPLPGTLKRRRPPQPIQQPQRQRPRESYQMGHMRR
ADAM17 inh: ADAM17 inhibition, QFRET primary screen | P78536 | recombinant ADAM17, EDANS/DABCYL FRET peptide cleavage | inhibition, % at 6.95 µM | 0.83% of 370,000 active | AID 720648;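 active = inhibition above the mean of compounds lying between control limits plus 3 SD, set per campaign, cut at about 8.5% in these data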
GRIN3A LBD mod: NR3A (human) ligand-binding domain modulation; NR3A LBD differential scanning fluorimetry, Tm shift; 0% = protein alone, 100% = glycine-bound protein; Tm shift relative to glycine control, % at 25 µM; 2.5% of 340,000 active; AID 1259313;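 active = melting temperature shift of at least 10% of the positive control shift, at one fixed dose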
aDG glyco act: alpha-DG glycosylation activation; Pro5-aDG cells, alpha-DG glycosylation AlphaScreen (IIH6); 0% Pro5, 100% B10-LARGE cell signal; activation, % at 10 µM; 0.22% of 360,000 active; AID 624168;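 active = activation of at least 8% versus controls, or a plate z-score of at least 8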;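 note: Pro5 are CHO cells carrying HIG-tagged alpha-DG that lacks glycosylation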
FAS-TE inh: blocks the thioesterase domain of human fatty acid synthase | inhibition, % at 15 µM | 0.67% of 360,000 active | P49327 | AID 602261 | recombinant FAS-TE, OMFH fluorogenic substrate, fluorescence endpoint;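 active = compounds whose normalised, plate-corrected inhibition of enzyme fluorescence in the single-dose primary screen is 50% or more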
A number is an active result.

How did O=C(Cc1c(F)c(F)c(F)c(F)c1F)Nc1nc(-c2ccccc2)cs1 do in these assays?
ADAM10 inh: inactive; ADAM17 inh: inactive; GRIN3A LBD mod: 12; aDG glyco act: inactive; FAS-TE inh: inactive

Results for CC(=O)Oc1cccc(/C=C2\Sc3ccccc3C2=O)c1 ?
ADAM10 inh: inactive; ADAM17 inh: inactive; GRIN3A LBD mod: 17.0; aDG glyco act: inactive; FAS-TE inh: inactive

What do the screens show for `COc1ccc2[nH]c(C(=O)N/N=C/c3ccc(O)cc3O)cc2c1`?
ADAM10 inh: inactive; ADAM17 inh: inactive; GRIN3A LBD mod: 13; aDG glyco act: inactive; FAS-TE inh: inactive

How did Brc1cccc(Nc2nc(-c3cccnc3)cs2)c1 do in these assays?
ADAM10 inh: inactive; ADAM17 inh: inactive; GRIN3A LBD mod: 43.0; aDG glyco act: inactive; FAS-TE inh: inactive

How did CC(Sc1nc(=O)cc(N)n1CCc1ccccc1)C(=O)NCc1ccccc1 (configuration not stated) do in these assays?
ADAM10 inh: inactive; ADAM17 inh: inactive; GRIN3A LBD mod: inactive; aDG glyco act: inactive; FAS-TE inh: inactive

What do the screens show for `Cn1nnnc1SC(C(=O)Nc1cccc(C(F)(F)F)c1)c1ccccc1` (configuration not stated)?
ADAM10 inh: inactive; ADAM17 inh: inactive; GRIN3A LBD mod: 13.1; aDG glyco act: inactive; FAS-TE inh: inactive

How did O=C(NCc1ccc(Cl)cc1)c1ccc(-c2ccccc2C(F)(F)F)o1 do in these assays?
ADAM10 inh: inactive; ADAM17 inh: inactive; GRIN3A LBD mod: 438.0; aDG glyco act: inactive; FAS-TE inh: inactive

What do the screens show for `Cc1ccc2c(C)c(C)c(=O)n(C)c2c1`?
ADAM10 inh: inactive; ADAM17 inh: inactive; GRIN3A LBD mod: 11; aDG glyco act: inactive; FAS-TE inh: inactive

Results for O=C(COc1cc(Cl)c(Cl)cc1Cl)Nc1ccncc1 ?
ADAM10 inh: inactive; ADAM17 inh: inactive; GRIN3A LBD mod: 545; aDG glyco act: inactive; FAS-TE inh: inactive

Results for O=C(O)/C=C/c1ccc(S(=O)(=O)Nc2ccc3[nH]c(=O)[nH]c3c2)cc1 ?
ADAM10 inh: inactive; ADAM17 inh: inactive; GRIN3A LBD mod: inactive; aDG glyco act: inactive; FAS-TE inh: inactive

What do the screens show for `CCN(CC)S(=O)(=O)c1cc(NC(=O)C2CCN(c3ncnc4sc(C)c(C)c34)CC2)ccc1Cl`?
ADAM10 inh: inactive; ADAM17 inh: inactive; GRIN3A LBD mod: inactive; aDG glyco act: inactive; FAS-TE inh: inactive

How did O=C(Nc1ncc2c(n1)-c1ccccc1OC2)c1ccc(F)cc1 do in these assays?
ADAM10 inh: inactive; ADAM17 inh: inactive; GRIN3A LBD mod: inactive; aDG glyco act: inactive; FAS-TE inh: inactive

Results for CCC(=O)N1CCN(c2ccc(NC(=S)NC(=O)C(C)C)cc2)CC1 ?
ADAM10 inh: inactive; ADAM17 inh: inactive; GRIN3A LBD mod: inactive; aDG glyco act: inactive; FAS-TE inh: inactive

How did CCOC(=O)c1nn(-c2ccccc2)cc1O do in these assays?
ADAM10 inh: inactive; ADAM17 inh: inactive; GRIN3A LBD mod: 10.3; aDG glyco act: inactive; FAS-TE inh: inactive

Results for CCc1ccc(S(=O)(=O)NCCc2csc(-c3ccccc3)n2)s1 ?
ADAM10 inh: inactive; ADAM17 inh: inactive; GRIN3A LBD mod: inactive; aDG glyco act: inactive; FAS-TE inh: inactive

Results for Cc1cc(O)c(C(C)C)cc1N=Cc1ccccc1[N+](=O)[O-] ?
ADAM10 inh: inactive; ADAM17 inh: inactive; GRIN3A LBD mod: inactive; aDG glyco act: inactive; FAS-TE inh: inactive

What do the screens show for `COc1ccccc1Nc1ccc(Nc2ccccc2OC)nn1`?
ADAM10 inh: inactive; ADAM17 inh: inactive; GRIN3A LBD mod: 12; aDG glyco act: inactive; FAS-TE inh: inactive

Results for N#C/C(=C\c1cccs1)C(=O)Nc1nccs1 ?
ADAM10 inh: inactive; ADAM17 inh: inactive; GRIN3A LBD mod: inactive; aDG glyco act: inactive; FAS-TE inh: inactive

Results for Oc1ccccc1-c1nc(NC2CCCC2)c2ccccc2n1 ?
ADAM10 inh: inactive; ADAM17 inh: inactive; GRIN3A LBD mod: 19.0; aDG glyco act: inactive; FAS-TE inh: inactive

What do the screens show for `Cc1ccc(S(=O)(=O)NC(=S)c2ccccc2)cc1`?
ADAM10 inh: inactive; ADAM17 inh: inactive; GRIN3A LBD mod: inactive; aDG glyco act: inactive; FAS-TE inh: inactive

What do the screens show for `O=C(CN1c2ccccc2Sc2ccccc21)N/N=C/c1ccc(Cl)cc1`?
ADAM10 inh: inactive; ADAM17 inh: inactive; GRIN3A LBD mod: 11; aDG glyco act: inactive; FAS-TE inh: inactive

High-throughput results from PubChem BioAssay.
